High-throughput results as filed in PubChem BioAssay.
This excerpt belongs to a sample that is enriched for hits.
HT1080-NT tox: kills 2HG-producing HT-1080-NT fibrosarcoma cells; HT-1080-NT fibrosarcoma viability, CellTiter-Glo ATP luminescence, 48 h; Potency, µM (series often up to 46.1 µM), for the others: at the top dose activity, negative = less viability, actives largely listed as cytotoxic; 360,000 compounds, 1.6% hits; AID 686970;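 note: NT is the 2HG producing partner of a matched IDH1 knockdown line; potency is the fitted concentration of half-maximal effect; 0% = DMSO-treated cells and -100% = media-only wells without cells; nearly all actives have a fitted effect of over 55% in size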
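Fibrosarcoma NT cells, 750 per well in 5% FBS RPMI, were exposed to compound for 48 hours. Viability: CellTiter-Glo luminescence.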
HT1080 IDH1KD tx: HT-1080 IDH1 knockdown cell toxicity (counter line). AID 686971. 360,000 compounds, 2% hits. Potency, µM (titrated, usually from 46.1 µM), for the others: at the top dose activity, negative = toxicity, actives largely listed as cytotoxic. HT-1080 IDH1 knockdown viability, ATP luminescence, 48 h;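 note: potency is the fitted concentration of half-maximal effect; 0% = DMSO wells and -100% = cell-free medium wells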
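Knockdown cells (IDH1KD HT-1080) received compounds 2 h after plating at 750 cells/well and were kept 48 h at 37 °C in 5% FBS RPMI. A CellTiter-Glo luminescence read gave % activity for curve fitting.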
TDP1 cell CPT: DT40-hTDP1 cell growth loss with CPT | 420,000 compounds, 12% hits | Potency, µM (series often up to 46.2 µM), without a hit: top-dose activity change, negative = growth inhibition, hits mostly inhibitors | chicken DT40 Tdp1-/-;hTDP1 cells + 20 nM CPT, ATP luminescence, 48 h; note: potency is the fitted concentration of half-maximal effect; nearly all actives have a fitted effect of over 55% in size
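Cell growth measured by CellTiter-Glo luminescence after a minimum 48 h, 37 C compound exposure with 20 nM CPT in Tdp1-knockout DT40 cells stably expressing hTDP1, seeded 400/well; qHTS titration format.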
12-LOX inh: inhibitors of human 12S-lipoxygenase ALOX12. P18054. purified 12hLO, xylenol orange hydroperoxide absorbance. Potency, µM (top dose mostly 108 µM), inactives show at the highest dose activity change, negative = inhibition, actives largely listed as inhibitors. 580,000 compounds, 1.1% hits. AID 1671190; note: potency is the fitted concentration of half-maximal effect
Target sequence (P18054 whole entry, looked up): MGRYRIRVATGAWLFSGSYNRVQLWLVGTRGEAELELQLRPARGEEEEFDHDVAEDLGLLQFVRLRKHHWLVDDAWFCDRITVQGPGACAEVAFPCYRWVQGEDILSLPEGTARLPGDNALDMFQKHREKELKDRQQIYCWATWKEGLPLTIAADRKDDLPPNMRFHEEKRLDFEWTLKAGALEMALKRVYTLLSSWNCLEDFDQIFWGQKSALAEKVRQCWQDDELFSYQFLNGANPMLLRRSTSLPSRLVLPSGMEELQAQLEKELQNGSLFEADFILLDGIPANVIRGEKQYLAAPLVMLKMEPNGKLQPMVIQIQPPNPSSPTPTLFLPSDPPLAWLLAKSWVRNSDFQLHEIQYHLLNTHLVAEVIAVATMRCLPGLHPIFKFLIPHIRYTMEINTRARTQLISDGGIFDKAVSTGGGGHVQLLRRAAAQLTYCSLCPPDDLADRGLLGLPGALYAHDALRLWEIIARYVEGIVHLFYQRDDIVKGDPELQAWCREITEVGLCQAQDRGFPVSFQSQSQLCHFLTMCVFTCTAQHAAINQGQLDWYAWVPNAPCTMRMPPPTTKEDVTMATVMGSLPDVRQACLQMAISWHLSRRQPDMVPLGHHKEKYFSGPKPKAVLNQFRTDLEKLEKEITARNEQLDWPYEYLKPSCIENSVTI
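Hydroperoxide product was detected by ferrous iron/xylenol orange as the 573 to 405 nm absorbance ratio. Arachidonic acid at 40 uM (final) was turned over for 30 min at room temperature by 150 nM human 12hLO, pH 7.0 Hepes buffer, after 15 min compound preincubation.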
IL-1B inflam inh: inhibitors of inflammasome signaling (IL-1 beta secretion) | THP-1 LPS/ATP IL-1B secretion, AlphaLISA, 16 h; active compounds read low | activity change, % at 57.5 µM | 360,000 compounds, 4.7% hits | AID 743279; in the data active = activity change below about -50%; inconclusive = mostly about -30% to -49%
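Secreted IL-1B measured by AlphaLISA bead assay after 16 h compound exposure of THP-1 cells; compounds (final up to 57.5 uM) added 1 h before LPS (250 ng/mL) and ATP (1.25 mM) stimulation; lower signal means less secretion.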
TDP1 cell noCPT: qHTS for Inhibitors of human tyrosyl-DNA phosphodiesterase 1 (TDP1): qHTS in cells in absence of CPT | Potency, µM (series often up to 46.2 µM), inactives show top-dose activity change, negative = growth inhibition, most hits filed as inhibitors | 420,000 compounds, 15% hits | DT40 Tdp1-/- hTDP1 cells, no CPT, ATP luminescence, 48 h; note: potency is the fitted concentration of half-maximal effect; nearly all actives have a fitted effect of over 55% in size
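Growth kinetics read by CellTiter-Glo luminescence after ≥48 hr at 37 °C. Cells: DT40 Tdp1-/- stably carrying human TDP1, 400 per well, compound exposure in the absence of CPT (DMSO vehicle).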
An asterisk follows results filed as active; i = inactive; u = inconclusive; x = not tested or not shown; [ ] = remark or other dose. Unless noted, calls come from the whole dose curve; as a rule, active = well fitted curve in the direction sought with a large enough effect; inconclusive = small, poorly fitted or top-dose-only effect, or another doubt; inactive = no such curve, though single readings can be large; an effect the other way counts as inactive or inconclusive. Unless noted, % is set by controls: 0 for no effect and ±100 for the full control effect.

SMILES	HT1080-NT tox	HT1080 IDH1KD tx	TDP1 cell CPT	12-LOX inh	IL-1B inflam inh	TDP1 cell noCPT
Cc1ccc2nc([C@H]3CCN(Cc4ccc(S(C)(=O)=O)cc4)C3)[nH]c2c1	x	x	x	34%[176 µM]	x	x
Cc1ccc2nc(NCc3ccccc3)[nH]c2c1	5.8µM*	3.7µM*	4.1µM*	-1%	-73*	4.6µM*
COc1ccc(NC(=O)C(=O)NCCC2CCCCN2S(=O)(=O)c2ccc(F)cc2)cc1 (stereo unspecified)	u	-57%	21µM*	0%	-7	10µM*
NS(=O)(=O)c1ccc(NCC2COc3ccccc3O2)c([N+](=O)[O-])c1 (stereo unspecified)	0%	-9%	u	u	-2	u
O=c1[nH]c2ccc(Br)cc2c(-c2ccccc2)c1CN1CCCCC1	x	x	x	22µM*	x	x
Cc1ccc(C)c(N2CCN(C3=C(c4ccccc4)C(=O)c4ccccc43)CC2)c1	x	x	7.3µM*	-16%	x	16µM*
N#Cc1cccc(NC(=O)N[C@H]2[C@H](O)[C@@H](N3CCC(Cc4ccccc4)CC3)[C@@H]3OC[C@H]2O3)c1	x	x	x	45µM*	x	x
COCC(=O)N[C@@H]1CN(Cc2ccncc2)C[C@H]1CO	x	x	x	66%	x	x
Cn1c(=O)n(CCc2ccccc2)c(=O)c2c1nc1n2CCCN1Cc1ccccc1	1%	-4%[9.24 µM]	u	130%	-18	13µM*
Cc1ccc([C@H]2C[C@H](O)[C@@H](n3cc(C4CC4)nn3)CN2Cc2cccs2)cc1	-21%	-1%	9.2µM*	u	-25	12µM*
Cc1ccc(COc2ccsc2-c2n[nH]c(=S)n2C)cc1	8%	1%	-8%	14µM*	-12	2%
Cc1ccc(C(=O)NC(=S)NCc2ccccc2)cc1	0%	0%	-28%	10µM*	-6	-4%
O=C(NC(=S)NCc1ccccc1)c1cccnc1	0%	4%	-22%	-15%	36	-10%
Cc1ccc(-n2nc(C)c3c(C)c(CCC(=O)NCc4ccco4)c(C)nc32)cc1	-1%	-1%	23µM*	14%[57.4 µM]	-22	u
COc1ccc(OC)c2sc(N3CCN(C(=O)c4ccc([N+](=O)[O-])s4)CC3)nc12	0%	-11%	u	0%	10	u
Cc1ccc(-n2c(SCc3nc(-c4ccc(Cl)cc4)no3)nnc2-c2ccncc2)cc1	x	x	15µM*	-14%	x	16µM*
CN(Cc1ccccc1)S(=O)(=O)c1ccc(NC(=S)NC(=O)C2CCCC2)cc1	7.1µM*	8.9µM*	5.2µM*	u	8	4.6µM*
COc1ccc(-c2cn(Cc3ccc4ccccc4c3)nn2)cc1	20%	0%	u	-9%	17	-17%
O=[N+]([O-])c1ccccc1Nc1c2ccccc2nc2ccccc12	-27%	u	21µM*	0%	7	u
COc1nccc(N2CC[C@@](O)(C3CCOCC3)[C@H](C)C2)c1C#N	x	x	x	5%	x	x
O=C(c1ccccc1)N1CCc2ccccc21	5%	9%	0%	0%	-10	-14%
C=CCn1c(SCC(=O)c2cccs2)nc2sc(CC)cc2c1=O	-6%	u	15µM*	1%	9	16µM*
O=C(Cc1cccc(F)c1)N1CCC(n2cnnc2-c2ccccc2)C1 (stereo unspecified)	x	x	x	29%	x	x
COc1ccc(CN2CCN(c3ccccn3)CC2)c(OC)c1C	-8%	u	u	-1%	0	13µM*
COc1ccccc1COCC(O)CN1CCCCC1CO (stereo unspecified)	2%	-1%	-19%	u	44	20%
SMILES	HT1080-NT tox	HT1080 IDH1KD tx	TDP1 cell CPT	12-LOX inh	IL-1B inflam inh	TDP1 cell noCPT
Cc1ccc(F)cc1NC(=O)/C=C/c1ccc(S(=O)(=O)N2CCOCC2)cc1	11%	7%	u	-6%	-24	u
O=C(N/N=C/c1cccnc1)c1ccccc1OCc1cccc(Br)c1	10%	3%	u	1%	-26	u
Cc1ccc(C2CCN(C(=O)c3cnn(-c4cccc(Cl)c4)c3C3CCN(C(=O)OC(C)(C)C)CC3)C2)cc1 (stereo unspecified)	x	x	13µM*	-21%	x	7.3µM*
CCn1c(=O)c2c(nc(-n3nc(C)c(C)c3C)n2C(C)C)n(C)c1=O	x	x	x	-10%	x	x
CS(=O)(=O)c1cccc(C(=O)Nc2ccc(-c3nc4ccccc4[nH]3)cc2)c1	12µM*	12µM*	8.2µM*	0%	-4	7.3µM*
COc1cccc(C(=O)OCC(=O)Nc2ccc(N3CCOCC3)cc2)c1	-1%	4%	1%	-14%	11	-10%
O=C(NCc1ccncc1)C12CC3CC(CC(C3)C1)C2	2%	-6%	10%	40%	13	-9%
Cc1nc(CC(=O)N2CCCC(C(=O)NCCCO)C2)cs1 (stereo unspecified)	x	x	x	-26%	x	x
Cc1cc(C(=O)CSc2n[nH]c(N)n2)c(C)n1C1CC1	5%	3%	u	161%	-8	21µM*
